Reference: PubChem BioAssay AID624330 (Southern Research Specialized Biocontainment Screening …, 2012)
Hit rate of the full screen: of about 340,000 compounds, about 2,100 (0.62%) were called active.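 The calls were made as follows: active = first-screen hits whose inhibition reached a set limit at any dose in the follow-up dose series; inconclusive = inhibition above the set first-screen limit but never retested; inactive = the rest.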 Only a sample is shown. Results with a measured potency or affinity are listed apart.

Target: Rac GTPase-activating protein 1 (Homo sapiens) (UniProt Q9H0H5)
Sequence (Q9H0H5 whole entry, looked up): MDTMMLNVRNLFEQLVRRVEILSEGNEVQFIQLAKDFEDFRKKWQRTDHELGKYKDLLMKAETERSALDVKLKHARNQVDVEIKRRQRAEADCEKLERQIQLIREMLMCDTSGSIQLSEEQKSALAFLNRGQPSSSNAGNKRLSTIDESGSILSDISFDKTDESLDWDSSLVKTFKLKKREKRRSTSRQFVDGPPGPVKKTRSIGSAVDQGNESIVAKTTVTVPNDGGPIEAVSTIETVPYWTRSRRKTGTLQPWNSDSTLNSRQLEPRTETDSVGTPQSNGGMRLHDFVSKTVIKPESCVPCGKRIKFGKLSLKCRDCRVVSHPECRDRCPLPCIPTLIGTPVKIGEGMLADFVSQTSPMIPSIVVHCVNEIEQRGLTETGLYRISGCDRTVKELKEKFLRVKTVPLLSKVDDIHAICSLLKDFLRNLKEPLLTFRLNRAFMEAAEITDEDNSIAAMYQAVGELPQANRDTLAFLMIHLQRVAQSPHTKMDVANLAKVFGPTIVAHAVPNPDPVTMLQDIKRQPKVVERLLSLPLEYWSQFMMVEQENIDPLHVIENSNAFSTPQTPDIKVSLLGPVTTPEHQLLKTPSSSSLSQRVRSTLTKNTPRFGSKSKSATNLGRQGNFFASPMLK
Assay: blockers of MgcRacGAP-driven Rac1 GTP hydrolysis – biochemical, ADP Hunter fluorescence, primary and confirmatory, confirmation (AID 624330);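 also: fluorescence reports GDP produced by GAP-driven GTP hydrolysis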
Conditions: MgcRacGAP-stimulated Rac1 GTP hydrolysis, at 30 µM, hits give high values, GST-tagged Rac1 F28L mutant substrate

inhibition, inactive:
COCCN1C(=O)N(c2ccccc2)C(=O)C1CC(=O)Nc1cc(OC)cc(OC)c1 (stereo not drawn) -13.2%, COC(=O)C(Cc1cncn1COCc1ccccc1)NC(=O)OC(C)(C)C (stereo not drawn) 4.31%, c1ccc(CN2CCN(c3ncnc4c3[nH]c3ccccc34)CC2)cc1 20.2%, Cc1ccc2[nH]c3c(N4CCN(Cc5ccccc5)CC4)ncnc3c2c1 22.2%, O=C(CCCc1ccccc1)Nc1ccnn1C1CCN(Cc2ccccc2F)CC1 7.8%, Cc1occc1C(=O)NNC(=O)C1CCCC1 0.63%, COc1ccc(CN2CCOCC2)cc1OC 11.6%, COc1ccc(CN2CCN(C)CC2)cc1OCc1ccccc1 8.63%, COc1cc(OC)cc(C(=O)N2CCN(Cc3cccc(F)c3)CC2)c1 27.4%, COc1cccc(CN2CCSCC2)c1 16.8%, COc1ccc(N2CCN(C(C)C(=O)N(C)Cc3ccccc3)CC2)cc1 (stereo not drawn) 11%, COc1ccc(CN2CCC(Cc3ccccc3)CC2)cc1OC 29.4%, CNC(=O)NC(=O)C(C)N1CCN(C/C=C/c2ccccc2)CC1 (stereo not drawn) -5.37%, COc1ccc(CN2CCN(C(=O)c3cccc4ccccc34)CC2)cc1OC 30.3%, O=C(CN(c1ccccn1)S(=O)(=O)c1ccccc1)N/N=C/c1cccc([N+](=O)[O-])c1 6.03%, CC(NC(=O)C1CCN(c2nnc(N3CCCC3=O)s2)CC1)c1ccccc1 (stereo not drawn) 1.18%, Cc1nn(-c2cc(C(F)(F)F)ccc2Cl)c2nc(C(F)(F)F)[nH]c(=O)c12 6.22%, CCN1C(=O)CC(N2CCN(c3cccc(OC)c3)CC2)C1=O (stereo not drawn) 7.87%, COc1ccc(CN2CCN(c3ncccn3)CC2)c(OC)c1 9.88%, CC(C(=O)N(C)Cc1cccc(F)c1)N1CCN(S(=O)(=O)c2ccc3c(c2)OCCCO3)CC1 (stereo not drawn) 4.74%, COc1ccc(CN2CCN(c3ccccc3OC)CC2)c(OC)c1 25.9%, COc1ccc(CN2CCN(C(C)C(=O)N3CCc4ccccc43)CC2)cc1OC (stereo not drawn) 7.8%, COc1cc(OC)c(OC)cc1CN1CCN(Cc2cccc(F)c2)CC1 9.82%, COc1cc(CN2CCN(Cc3ccc(C)cc3)CC2)c([N+](=O)[O-])cc1OC 31.1%, COc1ccc(CN2CCN(S(=O)(=O)c3ccc(F)cc3)CC2)cc1OC 19.8%, COc1cc(CN2CCN(Cc3ccc([N+](=O)[O-])cc3)CC2)c([N+](=O)[O-])cc1OC 28.4%, CC(NCC(c1ccco1)N1CCCCC1)C(=O)NC1CCCC1 (stereo not drawn) 6.01%, Cc1[nH]ccc(=O)c1OCc1ccc(Cl)cc1 8.17%, CCCSc1nnc2c(n1)OC(c1cccn1C)N(C(C)=O)c1ccccc1-2 (stereo not drawn) 7.61%, Cc1cccc(NC(=O)Nc2cnccn2)c1C 7.34%, COc1cc(C(=O)NC2CCCC2)c(Br)c(OC)c1OC 11.2%, Cc1ccc(C(CNS(=O)(=O)c2ccc(F)cc2)N2CCN(C)CC2)cc1 (stereo not drawn) 3.73%, C#CCOCCOCCOCCNc1nc(N2CCN(C(=O)[C@H]([C@@H](C)O)n3cc(CCCCN)nn3)CC2)nc(N2CCN(C(=O)[C@H](C)n3cc(CCCN=C(N)N)nn3)CC2)n1 6.19%, CCOc1ncccc1C(=O)OCC(=O)c1ccc(OC)c(OC)c1 2%, CCCN1CCC(N(CCc2ccccc2)Cc2ccccc2)CC1 -10%, COc1cccc(CN2CCC(N(CCc3ccccc3)Cc3ccccc3)CC2)c1OC 22.3%, CSc1nnc(-c2ccc(S(=O)(=O)N3CCCCC3)cc2)o1 1%, CCC(C)c1ccccc1NC(=O)C(C)OC(=O)c1ccco1 (stereo not drawn) 1.05%, O=c1c(Cc2c(F)cccc2Cl)c(O)ccn1CC1CCCO1 (stereo not drawn) -2.7%, CCOC(=O)CCc1c(C)nc2cc(-c3ccc(Cl)cc3)[nH]n2c1=O -6.3%, O=C(CCNC(=O)c1ccco1)Nc1ccc(SC(F)F)cc1 -1.92%, Cc1nnc(SCC(=O)N2CCN(c3ccccc3)CC2)n1C1CC1 5.61%, COc1ccc(N2CCN(C(=O)CSc3nnc(C4CC4)n3C3CC3)CC2)cc1 24.3%, O=C(CSc1nnnn1C1CC1)N1CCN(c2cccc(Cl)c2)CC1 6.11%, COc1ccc(N2CCN(C(=O)CSc3nnnn3C3CC3)CC2)cc1 16.6%, C[C@@H]1[C@H]2CCCC[C@H]2CN(C(=O)OC(C)(C)C)[C@@H]1CC(=O)c1ccccc1 12.5%, COc1ccc(CN2CCS(=O)(=O)CC2)cc1OC -1.72%, CCOC(=O)C1CCCN(S(=O)(=O)c2ccc(Cl)nc2)C1 (stereo not drawn) 0.62%, CCC(=O)c1ccccc1OCCN1C(=O)NC(C)(C)C1=O 3.57%, Cc1ccc(CNCc2ccccc2Cl)cc1 3.27%, Cc1ccccc1CNCc1ccc2c(c1)OCO2 25.3%, Clc1ccccc1CNCc1ccncc1 -5.2%, Fc1ccccc1CNCc1ccc2c(c1)OCO2 6.19%, CC1=C(C(=O)NC(C)CCc2ccccc2)C2(CCC(C)CC2)OC1=O (stereo not drawn) 9.85%, O=C(C[n+]1cccc(/C=N/O)c1)N(Cc1ccccc1)Cc1ccccc1 2.39%, COc1ccc(CCNC(=O)CSc2n[nH]c(N)n2)cc1 9.27%, Cc1csc(=O)n1CCC(=O)OCC(=O)Nc1ccc(S(N)(=O)=O)cc1 6.26%, O=C(CCN1C(=O)[C@@H]2Cc3ccccc3CN2C1=O)NCc1ccccc1Cl 13.7%, CCOc1ccc(S(=O)(=O)N2CCCC(C(=O)Nc3ccccc3)C2)cc1 (stereo not drawn) 4.61%, COc1ccccc1/C=C(/C(=O)OCC(=O)Nc1ccccc1C)c1ccccc1 8.5%, CCc1ccc(NC(=O)COC(=O)/C(=C/c2ccccc2OC)c2ccccc2)cc1 -0.32%, COc1cc(CC(=O)OCC(=O)Nc2ccc3c(c2)OCO3)cc(OC)c1OC 12.4%, COc1cc(CC(=O)OCC(=O)Nc2ccc([N+](=O)[O-])cc2)cc(OC)c1OC 13.3%, CCN(CC)S(=O)(=O)c1ccc(NC(=O)COC(=O)CCc2cc(OC)c(OC)c(OC)c2)cc1 1.83%, CCN(c1ccc(NC(=O)COC(=O)CCc2cc(OC)c(OC)c(OC)c2)cc1)C(C)C 14.8%, COc1ccc(NC(C)=O)cc1C 16.4%, COCc1cc(C)n(CC(=O)Nc2ccc(N3CCOCC3)cc2)c(=O)c1C#N 1.03%, Nc1c(C(=O)c2cccs2)oc2ccccc12 6.17%, Cc1ccc(C(=O)OCc2nnc(-c3ccccc3)o2)o1 6.62%, COCCCn1c(=S)[nH]c2c(sc3ccccc32)c1=O 21%, O=c1c2ccccc2[nH]c(=S)n1CCCN1CCOCC1 4.66%, CCN(CC)S(=O)(=O)c1cc(C(=O)OCC(=O)Nc2ccc(-c3nc4ccc(C)cc4s3)cc2)ccc1F 4.33%, COc1ccc2c(c1)-c1nc(NC(=O)c3cccs3)sc1CC2 8.83%, CC(=O)Nc1nc2c(s1)CCc1ccccc1-2 8.9%, COc1ccc2c(c1)-c1nc(NC(=O)c3ccco3)sc1CC2 8.71%, Nc1nc2c(s1)COc1ccccc1-2 4.85%, c1cc(CNc2ccc(N3CCOCC3)cc2)ccn1 13.9%, Cc1ccc(CNc2ccc(N3CCOCC3)c(C(=O)O)c2)s1 6.12%, CCc1ccc(N2CCN(C(=O)N3CCOCC3)CC2)cc1 7.01%, CC(=O)c1ccc(N2CCN(C(=O)Nc3ccc(C(C)C)cc3)CC2)cc1 6.75%, CCC(=O)N1CCN(c2ccc(NC(=O)COc3ccc(CC)cc3)cc2)CC1 3.4%, CC(=O)N1CCN(c2ccc(NCc3ccc(C)s3)cc2)CC1 30.4%, O=S(=O)(c1ccc(NCc2ccccc2)cc1)N1CCOCC1 5.28%, CC(=O)N1CCN(c2ccc(NC(=O)c3ccc(Cl)cc3)cc2)CC1 4.31%, Cc1cc(=O)[nH]c(NN=C2C3CC4CC(C3)CC2C4)n1 -3.7%, CS(=O)(=O)NNC(=O)C1Cc2c(ccc3ccccc23)O1 (stereo not drawn) 8.23%, CC1CCCC(C)N1CCNC(=O)Nc1ccc(Cl)cc1 (stereo not drawn) 6.73%, COc1ccc(NC(=O)C2CCN(C(=O)[C@@H]3Cc4ccccc4CN3)CC2)cc1 -3.28%, O=C(OCc1ccccc1)/C(=C/c1cccc2ccccc12)NC(=O)c1ccccc1 4.32%, N#CC1=C(c2ccc(-c3ccccc3)cc2)COC1=O 7.38%, CC(C)c1ccc(S(=O)(=O)Nc2ccc(N3CCOCC3)cc2)cc1 8.59%, CC(=O)N1CCN(c2ccc(NC(=O)c3ccccc3)cc2)CC1 11.9%, CC(C)c1ccc(C(=O)Nc2ccc(N3CCOCC3)cc2)cc1 7.63%, CC(=O)N1CCN(c2ccc(NC(=O)c3ccc(F)cc3)cc2)CC1 13.2%, CCc1ccc(NC(=O)N2CCN(c3ccc(F)cc3)CC2)cc1 2.99%, COc1cccc(N2C(=O)CC(Nc3ccc(N4CCOCC4)cc3)C2=O)c1 (stereo not drawn) 20.1%, CC(=O)N1CCN(c2ccc(NC(=O)C(c3ccccc3)c3ccccc3)cc2)CC1 3.06%, CCc1ccc(NC2CC(=O)N(c3ccc(OC)cc3OC)C2=O)cc1 (stereo not drawn) 4.67%
